TDP1 cell noCPT – qHTS for Inhibitors of human tyrosyl-DNA phosphodiesterase 1 (TDP1): qHTS in cells in absence of CPT | DT40 Tdp1-/- hTDP1 cells, no CPT, ATP luminescence, 48 h | Potency, µM (doses to about 46.2 µM), for inactives: at the highest dose activity change, negative = growth inhibition, usual class: inhibitors | actives 15% (n = 420,000) | AID 686978, 2013; also: nearly all actives have a fitted effect of over 55% in size
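Luminescent ATP content (CellTiter-Glo) served as the growth readout. Knockout chicken DT40 cells expressing human TDP1 were exposed to compounds without camptothecin for a minimum 48 hr at 37 °C.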
DT40 TDP1 CPT – growth inhibition of DT40 Tdp1-/-;hTDP1 cells with camptothecin (screen for TDP1 inhibitors); chicken DT40 Tdp1-/-;hTDP1 cells + 20 nM CPT, ATP luminescence, 48 h; actives 12% (n = 420,000); Potency, µM (doses to about 46.2 µM), without a hit: at the top dose activity change, negative = growth inhibition, most hits filed as inhibitors; AID 686979; also: nearly all actives have a fitted effect of over 55% in size
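Chicken DT40 Tdp1-/- cells complemented with human TDP1, 400 cells/well, exposed to compounds plus 20 nM camptothecin for at least 48 h at 37 C; viability read as ATP content by CellTiter-Glo luminescence.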
12-LOX inh – blocks human arachidonate 12S-lipoxygenase; actives 1.1% (n = 580,000); purified 12hLO, xylenol orange hydroperoxide absorbance; AID 1671190; P18054; Potency, µM (highest dose often 108 µM), without a hit: at the highest dose activity change, negative = inhibition, most hits filed as inhibitors
Target sequence (P18054 whole entry, looked up): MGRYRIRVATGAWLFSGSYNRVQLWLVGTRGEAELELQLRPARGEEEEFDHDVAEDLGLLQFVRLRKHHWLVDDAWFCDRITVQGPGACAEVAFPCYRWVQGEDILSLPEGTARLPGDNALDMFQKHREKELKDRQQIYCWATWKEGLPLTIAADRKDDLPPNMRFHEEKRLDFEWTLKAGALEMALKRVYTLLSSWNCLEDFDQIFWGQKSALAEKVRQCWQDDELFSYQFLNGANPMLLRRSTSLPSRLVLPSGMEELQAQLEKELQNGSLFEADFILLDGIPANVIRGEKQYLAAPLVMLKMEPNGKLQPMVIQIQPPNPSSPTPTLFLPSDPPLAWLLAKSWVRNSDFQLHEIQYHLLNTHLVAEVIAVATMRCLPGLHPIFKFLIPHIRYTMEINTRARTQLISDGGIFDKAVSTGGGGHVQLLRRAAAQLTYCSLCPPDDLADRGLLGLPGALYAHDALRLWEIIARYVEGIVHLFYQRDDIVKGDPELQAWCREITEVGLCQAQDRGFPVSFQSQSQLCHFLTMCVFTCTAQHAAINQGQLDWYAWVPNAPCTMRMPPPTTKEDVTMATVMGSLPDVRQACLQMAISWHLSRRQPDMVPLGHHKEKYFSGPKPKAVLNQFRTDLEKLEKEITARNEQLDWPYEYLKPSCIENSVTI
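Hydroperoxide product was detected by ferrous iron/xylenol orange as the 573 to 405 nm absorbance ratio. Arachidonic acid at 40 uM (final) was turned over for 30 min at room temperature by 150 nM human 12hLO, pH 7.0 Hepes buffer, after 15 min compound preincubation.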
VP16 counter – inhibits Gal4-VP16 luciferase reporter, ROR gamma counter-screen. Potency, µM (highest dose often 53.6 µM), inactives show at the highest dose activity, negative = inhibition, most hits filed as inhibitors. actives 3.5% (n = 310,000). Drosophila S2 Gal4-VP16 UAS-luciferase, luminescence, 20 h;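 also: Gal4-VP16 expression switched on by copper sulfate through the metallothionein promoter; nearly all actives have a fitted effect of over 50% in size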
ELG1 repair inh – ELG1-dependent DNA repair inhibition; actives 2.3% (n = 330,000); HEK293T ELG1-luciferase reporter, luminescence, 16 h; DNA damage induced by 5-fluorouridine; AID 504467; Potency, µM (series often up to 46.1 µM), without a hit: at the top dose activity change, negative = inhibition, actives largely listed as inhibitors; also: nearly all actives have a fitted effect of over 55% in size
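Luminescence from the luciferase reporter, measured 30 min after ONE-Glo reagent at room temperature, was the read-out. Beforehand, 2,000 cells per well were exposed for 16 hr at 37 °C to 5-fluorouridine together with compound or vehicle.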
RORgamma inh – ROR gamma (mouse) transcription inhibition; P51450; Drosophila S2 Gal4-RORgamma UAS-luciferase reporter, 20 h; Potency, µM (series often up to 53.6 µM), for the others: top-dose activity change, negative = inhibition, most hits filed as inhibitors; actives 5.4% (n = 310,000); AID 2551; also: nearly all actives have a fitted effect of over 60% in size
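In this cell-based reporter format, copper sulfate (700 uM final) drives Gal4–ROR gamma fusion expression from a metallothionein promoter in Drosophila Schneider cells; compounds preincubated 1 hr, reporter read after 20 hr at ambient temperature.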
* marks the source's active call; other numbers are inactive results; [ ] = remark or other dose. An excerpt weighted towards active compounds, which were near 15% of everything screened. Calls follow the shape of the dose curve; as a rule, active = well fitted curve in the direction sought with a large enough effect; inconclusive = small, poorly fitted or top-dose-only effect, or another doubt; inactive = no such curve, though single readings can be large; an effect the other way counts as inactive or inconclusive. % is scaled to controls: 0 for no effect and ±100 for the full control effect; potency is read from the fitted curve at half-maximal effect.

For CNNC(=S)Nc1cccc(C(F)(F)F)c1 the results were TDP1 cell noCPT 1%, DT40 TDP1 CPT 1%, 12-LOX inh inconclusive, VP16 counter 27%, ELG1 repair inh 4% and RORgamma inh -32%.
Screening CCN(c1ccc(C)cc1)S(=O)(=O)c1nnc(NC(=O)C2CCCCC2)s1 returned TDP1 cell noCPT 10µM*, DT40 TDP1 CPT inconclusive and 12-LOX inh -9%.
Screening COC(=O)Cn1c(C)nc([N+](=O)[O-])c1Br returned TDP1 cell noCPT inconclusive, DT40 TDP1 CPT -30%, 12-LOX inh 2%, VP16 counter 0%, ELG1 repair inh -6% and RORgamma inh inconclusive.
Screening CCC1CCCCN1CCCNC(=O)c1ccc2c(c1)N(Cc1cccc(C)c1)C(=O)c1ccccc1S2(=O)=O (stereo not given) returned TDP1 cell noCPT inconclusive, DT40 TDP1 CPT 16µM* and 12-LOX inh -24%.
CC(C)(C)C(=O)Nc1ccc2nc(SCc3ccccc3)sc2c1 was read as TDP1 cell noCPT 21µM*, DT40 TDP1 CPT inconclusive and 12-LOX inh -14%.
For Cc1cc(C([O-])=C(C(=S)Nc2ccc(F)cc2)[n+]2ccccc2)c(C)n1-c1ccc(F)cc1 the results were TDP1 cell noCPT 21µM*, DT40 TDP1 CPT 26µM* and 12-LOX inh inconclusive.
Screening CCCn1cc(C(=O)N2CCC(n3cccc3)CC2)c2ccccc21 returned 12-LOX inh -1%.
For COC(=O)c1cccc(NC(=S)NCc2ccc(Cl)cc2)c1 the results were TDP1 cell noCPT inconclusive, DT40 TDP1 CPT inconclusive, 12-LOX inh inconclusive, VP16 counter 4%[0.365 µM], ELG1 repair inh 7% and RORgamma inh inconclusive.
For CCN1CCN(c2nc3c(s2)CN(C(=O)CCC(C)C)CC3)CC1 the results were 12-LOX inh 23%.
Screening COc1cccc(C2CC(c3ccccc3Cl)Nc3ncnn32)c1 (stereo not given) returned TDP1 cell noCPT inconclusive, DT40 TDP1 CPT 26µM* and 12-LOX inh 15%.
Screening CC(C)CNC(=O)c1cc(C2CC2)nc2c1c(C1CCCN1)nn2C (stereo not given) returned 12-LOX inh -15%[6.33 µM].
Screening COc1cccc(-c2ccc(NC(=O)C3CCCN(CCCn4nc(C)cc4C)C3)cc2)c1 (stereo not given) returned TDP1 cell noCPT inconclusive, DT40 TDP1 CPT 18µM*, 12-LOX inh -4%, VP16 counter -4%, ELG1 repair inh inconclusive and RORgamma inh inconclusive.
Screening CC(=O)Nc1ccc(S(=O)(=O)NCC(=O)OCC(=O)c2cc(C)n(-c3ccc4c(c3)OCO4)c2C)cc1 returned TDP1 cell noCPT 8.2µM*, DT40 TDP1 CPT -12%, 12-LOX inh -17%, VP16 counter -8%, ELG1 repair inh -2% and RORgamma inh 1%.
For OCCN1CCN(c2nc(N3CCCCC3)nc(N3CCCCC3)n2)CC1 the results were TDP1 cell noCPT 18µM*, DT40 TDP1 CPT inconclusive, 12-LOX inh 1%, VP16 counter -2%, ELG1 repair inh inconclusive and RORgamma inh -9%.
Screening O=S(=O)(c1ccc(Br)cc1)c1cnc2ccccc2n1 returned TDP1 cell noCPT inconclusive, DT40 TDP1 CPT 26µM*, 12-LOX inh -19%, VP16 counter inconclusive, ELG1 repair inh inconclusive and RORgamma inh 11µM*.
